# Among all 340,000 compounds or so, about 1,000 (0.29%) were called active. Cut-off read from the data, not from the text of the source: inconclusive = inhibition above about 29% without an active follow-up result; inactive = below that. The list is a sample of the results. Results with a measured potency or affinity are listed apart.
# Biological target: Genome polyprotein (Dengue virus type 2 (strain 16681-PDK53)) (UniProt P29991)
# Assay: flavivirus cap methylation enzyme inhibition – biochemical, confirmation dose response, primary screen (AID 588689)
# Conditions: Dengue-2 NS5 methyltransferase capping enzyme assay, at 25 µM, stronger effect = higher value
# [1] = measured here: pilot screen replicate inhibition
SMILES,inhibition,inhibition [1] [%]
CC1(C)CC(=O)C=C(C(=O)N2CCCC(C(=O)c3cc(F)ccc3F)C2)O1 (configuration not stated),-6.28% (inactive),–
CCN(C1CCCCC1)S(=O)(=O)CCNC(=O)c1ccc2c(c1)OCO2,-2.2% (inactive),–
Cc1ccn(-c2cc(O)c(-n3ccc(C)n3)cc2O)n1,-6.11% (inactive),–
c1ccc2c(-n3cccn3)cccc2c1,-11.8% (inactive),–
CCOc1ccccc1C(=O)OCC(=O)Nc1ccc(OC(F)F)cc1,0.68% (inactive),-8.52
COc1ccc(OC)c(/C=C2\SC(=S)N(NS(=O)(=O)c3ccccc3)C2=O)c1,43.4% (inactive),–
COc1ccccc1/C=C1\SC(=S)N(N2C(=O)CCCC2=O)C1=O,0% (inactive),–
COc1ccc(/C=C2\SC(=S)N(NS(=O)(=O)c3ccc(C)cc3)C2=O)c(OC)c1,16.5% (inactive),–
COc1ccccc1/C=C1\SC(=S)N(Nc2nc(C)cc(C)n2)C1=O,7.21% (inactive),–
Cc1cc2cc(C#N)c(SCC(=O)Nc3nonc3C)nc2cc1C,3.66% (inactive),–
O=C(CSc1nnc2ccccn12)NC(=O)c1cccc([N+](=O)[O-])c1,-2.72% (inactive),–
Cc1nc(NN)nc(NCc2ccccc2)n1,-1.54% (inactive),–
CC[C@H]1c2[nH]c3ccccc3c2C[C@@H]2C(=O)N(c3ccc(F)cc3)C(=O)N21,0% (inactive),–
Cc1ccc(C(=O)NNC(=O)C2CSC3(C)CCC(=O)N23)cc1 (configuration not stated),5.19% (inactive),–
CC(=O)Nc1c(O)nc(SCC(=O)Nc2nnc(SCc3ccccc3)s2)[nH]c1=O,3.91% (inactive),–
Cc1cc(=O)[nH]c(SCC(=O)Nc2nnc(SCc3ccccc3)s2)n1,-1.48% (inactive),–
COc1cccc(CN2CCNC(=O)C2CC(=O)NCCc2ccccn2)c1 (configuration not stated),-3.12% (inactive),–
Cc1occc1C(=O)Nc1cnn(CCCC(=O)O)c1,0.32% (inactive),–
O=C(CC(=O)NN=C1CCCCCC1)NCc1cccnc1,-7.12% (inactive),–
CCOc1cc(/C=C2/SC(=S)N(Cc3ccccc3)C2=O)ccc1O,-16.7% (inactive),–

SMILES,inhibition,inhibition [1] [%]
COc1cc(/C=C2/SC(=S)N(CC(=O)O)C2=O)ccc1OC(=O)c1ccco1,-8.15% (inactive),–
CCOc1ccc(/C=C2\SC(=S)N(CCC(=O)O)C2=O)cc1,10.9% (inactive),–
COc1cc(/C=C2\SC(=S)N(CC(=O)O)C2=O)ccc1OC(=O)c1ccco1,-6.52% (inactive),–
CCn1c(O)c(/C=C2\C=NN=C2c2ccccc2)sc1=S,1.56% (inactive),–
Cc1ccc(C2=NN(C(=O)CCC(=O)O)C(c3ccc4c(c3)OCO4)C2)cc1 (configuration not stated),-1.55% (inactive),–
COc1ccc(CNC(=O)CN(Cc2ccccc2F)C(=O)c2csnn2)cc1,-7.27% (inactive),–
CCc1cccc2c1NC(=O)C21N2CCCC2C(C(=O)c2ccc3ccccc3c2)C12C(=O)Nc1ccccc12 (configuration not stated),-10.4% (inactive),–
Cc1c(Cl)cccc1NC(=O)CC1Sc2ccccc2NC1=O (configuration not stated),-2.59% (inactive),–
CCN(CC)c1ccc(C(=O)O)cc1,-2.67% (inactive),–
O=C(O)c1ccc(C(=O)C(=O)c2ccccc2)cc1,-3.83% (inactive),–
O=C(Oc1ccc(/C=N/NC(=O)c2ccccn2)cc1)c1cccc(F)c1,0.65% (inactive),–
O=S(=O)(c1ccccc1)c1nc(-c2ccc(F)cc2)oc1NCC1CCCO1 (configuration not stated),-1.48% (inactive),–
CC(C)NC(=O)C(=O)Nc1ccc2c(c1)N(S(=O)(=O)c1cccs1)CCC2,2.2% (inactive),–
CCn1c(-c2ccco2)nc2ccccc21,-5.14% (inactive),–
c1coc(Cn2c(-c3ccco3)nc3ccccc32)c1,-8.81% (inactive),–
O=C(CCc1nc(-c2ccc(Cl)cc2)no1)NCc1ccccc1CN1CCOCC1,1.12% (inactive),–
O=C(C=Cc1cccc(Cl)c1)c1ccccc1,-41.2% (inactive),–
CN(C)c1ccc(/C=C(\C#N)C(=O)c2ccccc2)cc1,-80.6% (inactive),–
CNC(=S)N(CCN(C)C)Cc1cc2cc3c(cc2[nH]c1=O)OCO3,-3.53% (inactive),–
Cn1c(=O)cc(N)n(-c2ccccc2)c1=O,1.3% (inactive),–

SMILES,inhibition,inhibition [1] [%]
O=C1c2ccccc2COc2ccc(O)cc21,4% (inactive),–
Cc1ccnc(N2CCC(C(=O)Nc3ccc4c(c3)CCC4)CC2)n1,-1.37% (inactive),-2.12
CCc1nnc(NC(=O)CSc2nc(-c3ccc(OC)cc3)ns2)s1,-9.71% (inactive),–
CN(C)c1ccc(C(=O)c2ccccc2C(=O)O)c(O)c1,-0.81% (inactive),–
CCN(CC)c1ccc(C(=O)c2ccccc2C(=O)O)c(O)c1,8.17% (inactive),6.25
Cc1nc(N)nc(N(C)c2ccccc2)c1Br,3.09% (inactive),–
O=C(COC(=O)C1CCN(S(=O)(=O)c2cccc3cccnc23)CC1)c1ccc([N+](=O)[O-])cc1,-7.6% (inactive),–
O=S(=O)(Cc1ccccc1)N1CCN(Cc2ccc(F)cc2Cl)CC1,-4.55% (inactive),–
COc1cc(C(c2c(C)[nH][nH]c2=O)c2c(C)[nH][nH]c2=O)cc(OC)c1OC,1.7% (inactive),–
COc1ccc(C(c2c(C)n(C)n(-c3ccccc3)c2=O)c2c(C)n(C)n(-c3ccccc3)c2=O)cc1OC,-2.72% (inactive),–
COc1ccc(N=C(c2ccccc2)c2c(C)[nH]n(-c3ccccc3)c2=O)c(OC)c1,-10.3% (inactive),–
COc1ccc(C(C[N+](=O)[O-])c2c(C)[nH]n(-c3ccccc3)c2=O)cc1 (configuration not stated),-13.7% (inactive),–
Nc1nccc(/C=C/c2c(Cl)cccc2Cl)n1,-5.43% (inactive),–
Cn1c(=O)c2c(SCc3ccccc3)nc(C3CC3)nc2n(C)c1=O,-11.1% (inactive),–
CC(C)(C)OC(=O)C[C@H]1C/C=C\C[C@@H](CC(=O)N(CCO)Cc2ccccc2)C(=O)N[C@@H](Cc2ccccc2)COC1=O,1.65% (inactive),–
CCOC(=O)C1CCN(C(=O)C2CCN(S(=O)(=O)c3ccc4c(c3)CC(C)N4C(C)=O)CC2)CC1 (configuration not stated),2.72% (inactive),–
O=C(C1CCN(Cc2ccc(Cl)cc2)CC1)N1CCN(C(c2ccccc2)c2ccccc2)CC1,-2.91% (inactive),–
O=C(O)c1ccc2c(c1)C(=O)N(c1cccc(C(=O)/C=C/c3ccccc3)c1)C2=O,-7.15% (inactive),–
O=C(O)c1ccc2c(c1)C(=O)N(c1ccc(Nc3ccccc3)cc1)C2=O,7.94% (inactive),–
